Changes are numbered by the printed parent chain; changes in the protein carry UniProt numbers. Over roughly 16,000 sequences, “ka relative to ugcaugu” has its median near 0.0091; the highest 2% begin near 0.032. The full list was thinned out, with the highest values kept by preference.
T1: RBFOX1 RRM (Homo sapiens, UniProt Q9NWB1 109-208)
T1 sequence: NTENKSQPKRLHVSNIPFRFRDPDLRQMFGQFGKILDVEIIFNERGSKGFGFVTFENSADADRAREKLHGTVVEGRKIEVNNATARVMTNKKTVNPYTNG

B1: CUGCAGA (DNA:RNA)
RNA: GGGAGACCGGAAUUCAGAUUGUCCCUGCAGAUUAAAUCCCGUCGUAGCCACCA
DNA 1: CAATCTGAATTCCGGTCTCCC
DNA 2: TGGTGGCTACGACGGGATT
B2: AUUUAGA (DNA:RNA)
RNA: B1 RNA with C25A, G27U, C28U
DNA 1: CAATCTGAATTCCGGTCTCCC
DNA 2: TGGTGGCTACGACGGGATT
B3: GAACGUU (DNA:RNA)
RNA: B1 RNA with C25G, U26A, G27A, A29G, G30U, A31U
DNA 1: CAATCTGAATTCCGGTCTCCC
DNA 2: TGGTGGCTACGACGGGATT
B4: CGGCGCA (DNA:RNA)
RNA: B1 RNA with U26G, A29G, G30C
DNA 1: CAATCTGAATTCCGGTCTCCC
DNA 2: TGGTGGCTACGACGGGATT
B5: CCGCUCA (DNA:RNA)
RNA: B1 RNA with U26C, A29U, G30C
DNA 1: CAATCTGAATTCCGGTCTCCC
DNA 2: TGGTGGCTACGACGGGATT
B6: UUAGAAU (DNA:RNA)
RNA: B1 RNA with C25U, G27A, C28G, G30A, A31U
DNA 1: CAATCTGAATTCCGGTCTCCC
DNA 2: TGGTGGCTACGACGGGATT
B7: GUAUACC (DNA:RNA)
RNA: B1 RNA with C25G, G27A, C28U, G30C, A31C
DNA 1: CAATCTGAATTCCGGTCTCCC
DNA 2: TGGTGGCTACGACGGGATT
B8: UGGCUCU (DNA:RNA)
RNA: B1 RNA with C25U, U26G, A29U, G30C, A31U
DNA 1: CAATCTGAATTCCGGTCTCCC
DNA 2: TGGTGGCTACGACGGGATT
B9: UGGGCUC (DNA:RNA)
RNA: B1 RNA with C25U, U26G, C28G, A29C, G30U, A31C
DNA 1: CAATCTGAATTCCGGTCTCCC
DNA 2: TGGTGGCTACGACGGGATT
B10: UUGGCUC (DNA:RNA)
RNA: B1 RNA with C25U, C28G, A29C, G30U, A31C
DNA 1: CAATCTGAATTCCGGTCTCCC
DNA 2: TGGTGGCTACGACGGGATT
B11: CGGCUGU (DNA:RNA)
RNA: B1 RNA with U26G, A29U, A31U
DNA 1: CAATCTGAATTCCGGTCTCCC
DNA 2: TGGTGGCTACGACGGGATT
B12: GUGCUGU (DNA:RNA)
RNA: B1 RNA with C25G, A29U, A31U
DNA 1: CAATCTGAATTCCGGTCTCCC
DNA 2: TGGTGGCTACGACGGGATT
B13: CUGGCUC (DNA:RNA)
RNA: B1 RNA with C28G, A29C, G30U, A31C
DNA 1: CAATCTGAATTCCGGTCTCCC
DNA 2: TGGTGGCTACGACGGGATT
B14: CUGGCUG (DNA:RNA)
RNA: B1 RNA with C28G, A29C, G30U, A31G
DNA 1: CAATCTGAATTCCGGTCTCCC
DNA 2: TGGTGGCTACGACGGGATT
B15: CCCUGGC (DNA:RNA)
RNA: B1 RNA with U26C, G27C, C28U, A29G, A31C
DNA 1: CAATCTGAATTCCGGTCTCCC
DNA 2: TGGTGGCTACGACGGGATT
B16: CUGUGGC (DNA:RNA)
RNA: B1 RNA with C28U, A29G, A31C
DNA 1: CAATCTGAATTCCGGTCTCCC
DNA 2: TGGTGGCTACGACGGGATT
B17: GUGGCUG (DNA:RNA)
RNA: B1 RNA with C25G, C28G, A29C, G30U, A31G
DNA 1: CAATCTGAATTCCGGTCTCCC
DNA 2: TGGTGGCTACGACGGGATT
B18: UGGCUGU (DNA:RNA)
RNA: B1 RNA with C25U, U26G, A29U, A31U
DNA 1: CAATCTGAATTCCGGTCTCCC
DNA 2: TGGTGGCTACGACGGGATT
B19: UUGGCUG (DNA:RNA)
RNA: B1 RNA with C25U, C28G, A29C, G30U, A31G
DNA 1: CAATCTGAATTCCGGTCTCCC
DNA 2: TGGTGGCTACGACGGGATT
B20: CAUUUCG (DNA:RNA)
RNA: B1 RNA with U26A, G27U, C28U, A29U, G30C, A31G
DNA 1: CAATCTGAATTCCGGTCTCCC
DNA 2: TGGTGGCTACGACGGGATT

Each binder was assayed against T1, RBFOX1 RRM (assay: EMSA; HiTS-Eq, 1 nM pool, 10 min; buffer printed only for the single-RNA assays: 10 mM Tris pH 7.5, 150 mM NaCl, 3.4 mM EDTA, 0.001% NP-40, 30 C). Conditions: tags: His6 N-terminal (pET28a); label: 5' 32P.
Summary of the method: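 Relative association constants, normalised to the cognate motif, were derived by comparing read counts of each RNA species with those of the control reaction. The RNA sequenced was the free fraction, separated by 8% native PAGE after a 10 min equilibration in 50 µL of 1 nM 5′-radiolabelled RNA (7 randomized nucleotides) with increasing concentrations of purified wild-type or mutant RbFox RRM.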

In order of rising binding signal:
1. B7  0.0043 KA relative to UGCAUGU
2. B5  0.00712 KA relative to UGCAUGU
3. B20  0.00769 KA relative to UGCAUGU
4. B6  0.00773 KA relative to UGCAUGU
5. B16  0.0106 KA relative to UGCAUGU
6. B2  0.0108 KA relative to UGCAUGU
7. B15  0.011 KA relative to UGCAUGU
8. B4  0.0121 KA relative to UGCAUGU
9. B3  0.0166 KA relative to UGCAUGU
10. B1  0.0168 KA relative to UGCAUGU
11. B11  0.0179 KA relative to UGCAUGU
12. B8  0.0197 KA relative to UGCAUGU
13. B12  0.021 KA relative to UGCAUGU
14. B13  0.0211 KA relative to UGCAUGU
15. B10  0.0219 KA relative to UGCAUGU
16. B17  0.0289 KA relative to UGCAUGU
17. B14  0.0348 KA relative to UGCAUGU
18. B9  0.0362 KA relative to UGCAUGU
19. B18  0.0395 KA relative to UGCAUGU
20. B19  0.0406 KA relative to UGCAUGU

Reference: publication PMC9911399, “Two distinct binding modes provide the RNA-binding protein RbFox with extraordinary sequence specificity”
